Bioassay records from PubChem.
An excerpt weighted towards active compounds, which were near 2.4% of everything screened.
WRN helicase inh = qHTS for Inhibitors of WRN Helicase; Potency, µM (doses to about 114 µM), inactives show top-dose activity change, negative = inhibition, most hits filed as inhibitors; WRN helicase unwinding, fluorescent forked duplex, kinetic; Bifunctional 3'-5' exonuclease/ATP-dependent helicase WRN (Homo sapiens), Q14191; AID 651768, 2012; hit rate 0.46% among 360,000; further: on the % scale 0 is the no-effect control and ±100 the full control effect; nearly all actives have a fitted effect of over 55% in size
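Primary qHTS, 1536-well format. 20 nM WRN + compound, 15 min RT; start with 100 nM forked fluorophore/quencher duplex, 2 mM ATP (final); kinetic read ex 525/em 598 nm.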
Pol eta inh-1 = qHTS for Inhibitors of Polymerase Eta | AID 588591, 2011 | DNA polymerase eta (Homo sapiens), Q9Y253 | recombinant Pol eta, fluorescent DNA replication assay | Potency, µM (series often up to 114 µM), for the others: at the highest dose activity change, negative = inhibition, most hits filed as inhibitors | hit rate 1.2% among 390,000; further: on the % scale 0 is the no-effect control and ±100 the full control effect
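Fluorescent replication assay: 50 nM final substrate added after a 15 min room-temperature compound preincubation with 10 nM enzyme. Signal taken at 0 min and again at 10 min.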
Pol kappa inh-1 = qHTS for Inhibitors of Polymerase Kappa; purified Pol kappa, fluorescent DNA synthesis assay, 10 min; Potency, µM (top dose mostly 107 µM), without a hit: at the top dose activity, negative = inhibition, hits mostly inhibitors; AID 588579, 2011; DNA polymerase kappa (Homo sapiens), Q9UBT6; hit rate 0.53% among 400,000; further: on the % scale 0 is the no-effect control and ±100 the full control effect
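Kinetic fluorescence screen: compound preincubated 15 min RT with 10 nM enzyme; 50 nM substrate (final) initiates; reads at 0/10 min.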
Pol beta inh = qHTS Assay for Inhibitors of DNA Polymerase Beta | P06746 | Pol beta primer extension/strand displacement, fluorescence kinetic | Potency, µM (series often up to 114 µM), for inactives: top-dose activity change, negative = inhibition, actives largely listed as inhibitors | hit rate 1.3% among 340,000 | AID 485314, 2010; further: on the % scale 0 is the no-effect control and ±100 the full control effect
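Human Pol beta at 10 nM; strand-displacement substrate 50 nM final. Compound exposure 15 min at room temperature before start, reaction 10 min at room temperature.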
FEN1 inh-1 = qHTS Assay for the Inhibitors of Human Flap endonuclease 1 (FEN1) | Potency, µM (highest dose often 114 µM), inactives show at the top dose activity change, negative = inhibition, hits mostly inhibitors | AID 588795, 2011 | P39748 | hit rate 0.35% among 390,000 | Recombinant FEN1 flap cleavage, fluorescence, 15 min; further: on the % scale 0 is the no-effect control and ±100 the full control effect; nearly all actives have a fitted effect of over 65% in size
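FEN1 at 10 nM preincubated with compounds 15 min at room temperature, then flap DNA substrate added at 50 nM final. Signal read at 0 and 15 min; concentration-response fitted with four-parameter Hill equation.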
POLI inh = qHTS for Inhibitors of Polymerase Iota; Potency, µM (top dose mostly 115 µM), without a hit: top-dose activity, negative = inhibition, most hits filed as inhibitors; Pol iota fluorescent replication assay, 10 min; hit rate 1% among 390,000; DNA polymerase iota (Homo sapiens), Q9UNA4
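Pol iota at 10 nM preincubated 15 min with compounds at room temperature; reaction started with fluorescent substrate, 50 nM final. Fluorescence read kinetically at 0 and 10 min; buffer-only wells as negative control.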
TbPGK inh = qHTS for inhibitors of Phosphogylcerate Kinase: Hit Validation Screen; Potency, µM (series often up to 57.5 µM), for the others: top-dose activity change, negative = inhibition, most hits filed as inhibitors; hit rate 79% among 500; shares compounds with Pol kappa inh-1; TbPGK coupled GAPDH assay, Kinase-Glo luminescence; further: on the % scale 0 is the no-effect control and ±100 the full control effect; nearly all actives have a fitted effect of over 65% in size
Pol iota confirm = qHTS for Inhibitors of Polymerase Iota: Confirmatory Assay for Cherry-picked Compounds | Pol iota primer extension, TAMRA/BHQ fluorescence | AID 720496, 2013 | hit rate 77% among 1,500 | shares compounds with Pol kappa inh-1 | Potency, µM, most hits filed as inhibitors
Pol kappa inh-2 = qHTS for Inhibitors of Polymerase Kappa: Confirmatory Assay for Cherry-picked Compounds. shares compounds with Pol eta inh-1. hit rate 76% among 920. Potency, µM, most hits filed as inhibitors. purified Pol-kappa, fluorescent strand-displacement substrate
Pol eta inh-2 = qHTS for Inhibitors of Polymerase Eta: Confirmatory Assay for Cherry-picked Compounds; Potency, µM, most hits filed as inhibitors; hit rate 64% among 2,600; shares compounds with Pol eta inh-1; AID 720502, 2013; Pol eta primer extension, TAMRA/BHQ fluorescence, 10 min
FEN1 inh-2 = qHTS Assay for the Inhibitors of FEN1: Confirmatory Assay for Cherry-picked Compounds; shares compounds with FEN1 inh-1; FEN1 flap cleavage, TAMRA/BHQ2 fluorogenic DNA substrate; Potency, µM, most hits filed as inhibitors; hit rate 79% among 880; AID 720498, 2013; further: nearly all actives have a fitted effect of over 60% in size
* marks the source's active call; other numbers are inactive results; ? = inconclusive; · = no result given; [ ] = another dose, or the depositor's remark. The call rests on the fitted dose curve; in most records, active means well fitted curve in the direction sought with a large enough effect; inconclusive means small, poorly fitted or top-dose-only effect, or another doubt; inactive means no such curve, though single readings can be large; an effect the other way counts as inactive or inconclusive. Potency means the concentration at half of the fitted maximal effect.

SMILES	WRN helicase inh	Pol eta inh-1	Pol kappa inh-1	Pol beta inh	FEN1 inh-1	POLI inh	Pol iota confirm	Pol kappa inh-2	Pol eta inh-2	FEN1 inh-2	others
O=C(O)c1cc(O)c2c(c1)C(=O)c1cc(O)cc(O)c1C2=O	?	8.9µM*	22µM*	7.9µM*	?	?	21*	·	6*	?
CN(C)CCCNC(=O)c1ccc(-c2cc(O)c3ncccc3c2)cc1	·	-10%	-14%	·	50µM*	-9%	47*	·	?	?
Cc1ccc(NC(=O)C2CCCN2S(=O)(=O)c2ccc3nc(-c4ccccc4)[nH]c3c2)cc1C (centres undefined)	·	-10%	-26%	-33%	-4%	?	·	·	·	·
O=S(=O)(O)c1cc(O)c2cc(Nc3ccccc3)ccc2c1	11µM*	2.8µM*	32µM*	·	50µM*	3.2µM*	30*	3.4*	17*	85*	TbPGK inh=9.2µM*
COc1ccc(-c2ccc(OC)c(OC)c2OC)c(OC)c1OC	4%	-10%	-5%	·	2%	8%	·	·	·	·
O=c1[nH]/c(=C/c2ccc3c(c2)OCO3)c(=O)[nH]/c1=C/c1ccc2c(c1)OCO2	·	·	15%	·	-4%	45%	·	·	·	·
Cc1cc(C(=O)NNC(=O)/C=C/c2ccco2)c(C)o1	?	2.2µM*	22µM*	·	?	3.2µM*	?	·	17*	·	TbPGK inh=16µM*
CC(=O)Nc1ccn(C2CC3OCC(NC(=O)C(Cc4ccccc4)NC(=O)OC(C)(C)C)C3O2)c(=O)n1 (centres undefined)	·	·	12%	·	6%	8%	·	·	·	·
O=c1ccc2c(-c3ccccc3)c3ccc(O)cc3oc-2c1	16µM*	40µM*	?	7.9µM*	45µM*	32µM*	34*	3*	11*	34*
Cc1ccccc1NS(=O)(=O)c1nnc(NC(=O)c2ccco2)s1	·	-15%	1%	11%	-3%	4%	·	·	·	·
CCc1ccccc1NC(=O)c1ccc(Cn2nc(N3CCN(c4ccccc4)CC3)ccc2=O)o1	·	-4%	?	16µM*	10%	79µM*	?	34*	76*	·
Cc1cc2c(c(C)c1Cl)C(c1ccc3c(c1)OCO3)CC(c1ccccc1)O2 (centres undefined)	·	·	-9%	·	-11%	-3%	·	·	·	·
CC(=O)Nc1sc2c(c1-c1nc3ccccc3s1)CCNC2	·	·	·	·	·	·	21*	8.4*	·	3.4*
CSCC[C@H](NC(=O)[C@@H]1CCCN1C(=O)[C@H](CCCN=C(N)N)NC(=O)[C@H](CC(C)C)NC(=O)[C@@H]1CCCN1C(=O)[C@@H](NC(=O)[C@@H](N)CCC(N)=O)C(C)C)C(=O)N[C@H](C(=O)N[C@@H](Cc1ccc(O)cc1)C(=O)N[C@@H](CCCCN)C(=O)O)[C@@H](C)O	·	·	-18%[60.1 µM]	·	·	·	·	·	·	·
